Assay outcomes as filed in PubChem.
Shown is part of a subset that was picked to be rich in hits.
ALOX12 inh = Primary qHTS assay for inhibitors of human arachidonate 12S-lipoxygenase (ALOX12): Round 2; Potency, µM (highest dose often 108 µM), for inactives: top-dose activity change, negative = inhibition, usual class: inhibitors; actives 1.1% (n = 580,000); purified 12hLO, xylenol orange hydroperoxide absorbance; Polyunsaturated fatty acid lipoxygenase ALOX12 (Homo sapiens), P18054; AID 1671190, 2021; note: potency is the fitted concentration of half-maximal effect
Target sequence (P18054 whole entry, looked up): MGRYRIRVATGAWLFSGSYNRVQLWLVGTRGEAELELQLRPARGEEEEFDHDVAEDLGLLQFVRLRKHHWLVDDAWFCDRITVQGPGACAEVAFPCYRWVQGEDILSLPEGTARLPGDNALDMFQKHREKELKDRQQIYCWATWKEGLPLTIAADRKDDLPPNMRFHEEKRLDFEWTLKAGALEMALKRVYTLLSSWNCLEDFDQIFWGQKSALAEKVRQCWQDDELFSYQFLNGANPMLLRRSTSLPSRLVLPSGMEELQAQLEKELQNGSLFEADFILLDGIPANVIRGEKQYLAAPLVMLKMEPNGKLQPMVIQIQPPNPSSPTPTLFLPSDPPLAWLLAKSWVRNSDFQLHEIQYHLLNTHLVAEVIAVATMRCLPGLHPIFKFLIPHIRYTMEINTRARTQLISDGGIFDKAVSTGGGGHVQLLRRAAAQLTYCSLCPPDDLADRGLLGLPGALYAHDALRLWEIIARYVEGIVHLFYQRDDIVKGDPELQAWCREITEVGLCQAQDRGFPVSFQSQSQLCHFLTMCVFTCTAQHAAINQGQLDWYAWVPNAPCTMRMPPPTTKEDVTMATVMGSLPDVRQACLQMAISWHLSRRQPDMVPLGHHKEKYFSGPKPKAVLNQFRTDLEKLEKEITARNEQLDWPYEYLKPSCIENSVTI
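Purified human 12hLO at 150 nM in 25 mM Hepes, 0.01% Triton X-100, pH 7.0, preincubated 15 min at room temperature with compound. Reaction started with 40 uM arachidonic acid, 30 min at room temperature. Hydroperoxide measured by Fe-xylenol orange, 573/405 nm absorbance ratio.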
IL1B secr inh = qHTS for Inhibitors of Inflammasome Signaling: IL-1-beta AlphaLISA Primary Screen; activity change, % at 57.5 µM; actives 4.7% (n = 360,000); THP-1 LPS/ATP IL-1B secretion, AlphaLISA, 16 h; hits give low values; in the data active = activity change below about -50%; inconclusive = mostly about -30% to -49%
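Secreted IL-1B measured by AlphaLISA bead assay after 16 h compound exposure of THP-1 cells; compounds (final up to 57.5 uM) added 1 h before LPS (250 ng/mL) and ATP (1.25 mM) stimulation; lower signal means less secretion.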
TDP1 cell CPT = qHTS for Inhibitors of human tyrosyl-DNA phosphodiesterase 1 (TDP1): qHTS in cells in presence of CPT. AID 686979, 2013. chicken DT40 Tdp1-/-;hTDP1 cells + 20 nM CPT, ATP luminescence, 48 h. actives 12% (n = 420,000). Potency, µM (doses to about 46.2 µM), for inactives: at the top dose activity change, negative = growth inhibition, hits mostly inhibitors; note: potency is the fitted concentration of half-maximal effect; nearly all actives have a fitted effect of over 55% in size
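Chicken DT40 Tdp1-/- cells stably complemented with human TDP1 were seeded at 400 cells/well in medium containing 20 nM camptothecin, exposed to pin-transferred compounds, and grown at 37 °C for at least 48 hr. Viability was read as ATP luminescence.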
HT1080NT lethal = qHTS for induction of synthetic lethality in tumor cells producing 2HG: qHTS for the HT-1080-NT fibrosarcoma cell line; Potency, µM (titrated, usually from 46.1 µM), for inactives: at the top dose activity, negative = less viability, actives largely listed as cytotoxic; HT-1080-NT fibrosarcoma viability, CellTiter-Glo ATP luminescence, 48 h; actives 1.6% (n = 360,000);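 note: NT is the 2HG producing partner of a matched IDH1 knockdown line; potency is the fitted concentration of half-maximal effect; 0% = DMSO-treated cells and -100% = media-only wells without cells; nearly all actives have a fitted effect of over 55% in size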
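Fibrosarcoma NT cells, 750 per well in 5% FBS RPMI, were exposed to compound for 48 hours. Viability: CellTiter-Glo luminescence.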
DT40 TDP1 no CPT = qHTS for Inhibitors of human tyrosyl-DNA phosphodiesterase 1 (TDP1): qHTS in cells in absence of CPT | DT40 Tdp1-/- hTDP1 cells, no CPT, ATP luminescence, 48 h | Potency, µM (titrated, usually from 46.2 µM), without a hit: at the highest dose activity change, negative = growth inhibition, actives largely listed as inhibitors | actives 15% (n = 420,000); note: potency is the fitted concentration of half-maximal effect; nearly all actives have a fitted effect of over 55% in size
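No-CPT arm: Tdp1-/-;hTDP1 DT40 cells (400/well) plus compounds, incubated ≥48 hr at 37 °C. Readout CellTiter-Glo luminescence.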
HT1080 IDH1KD tx = qHTS for induction of synthetic lethality in tumor cells producing 2HG: qHTS for the HT-1080-IDH1KD cell line; Potency, µM (top dose mostly 46.1 µM), for the others: top-dose activity, negative = toxicity, usual class: cytotoxic; HT-1080 IDH1 knockdown viability, ATP luminescence, 48 h; actives 2% (n = 360,000);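 note: potency is the fitted concentration of half-maximal effect; 0% = DMSO wells and -100% = cell-free medium wells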
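Luminescent ATP read-out (CellTiter-Glo, 10 min at room temperature) after 48 h compound exposure at 37 °C gave viability of IDH1-knockdown HT-1080 cells. Activity was normalised to DMSO and cell-free wells, then fitted as concentration-response curves.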
An asterisk follows results filed as active; ? = inconclusive; · = not tested or not shown; [ ] = another dose, or the depositor's remark. Unless noted, calls come from the whole dose curve; as a rule, active = well fitted curve in the direction sought with a large enough effect; inconclusive = small, poorly fitted or top-dose-only effect, or another doubt; inactive = no such curve, though single readings can be large; an effect the other way counts as inactive or inconclusive. Unless noted, % is set by controls: 0 for no effect and ±100 for the full control effect.

SMILES | ALOX12 inh | IL1B secr inh | TDP1 cell CPT | HT1080NT lethal | DT40 TDP1 no CPT | HT1080 IDH1KD tx
COc1cc(OC)cc(-c2cc3cc4c(cc3cn2)OCO4)c1 | · | 36 | 0.65µM* | 0.92µM* | 0.52µM* | 0.58µM*
CN1CCN(c2nc3c(c(=O)[nH]2)CCN(Cc2cccc(Cl)c2F)CC3)CC1 | 24% | · | · | · | · | ·
C/C=C/c1ccc(OCCCCNCc2ccco2)c(OC)c1 | -28% | -58* | 26µM* | -30% | ? | ?
CCCc1nnc(NS(=O)(=O)c2ccccc2)s1 | -3% | 19 | ? | -3% | -7% | -2%
N#C/C(=C\c1ccc(-c2ccc(C(=O)O)cc2)o1)C(=O)NCC1CCCO1 (stereo not drawn) | · | -11 | 0% | 0% | -27% | 15%
COc1ccc2[nH]c3c(=O)n(/N=C/[C@H]4C(C)C=C(C)CC4C)c(=O)[nH]c3c2c1 (stereo partly drawn) | ? | -58* | 18µM* | ? | 16µM* | ?
COc1ccc(CCC(=O)NCCc2csc(-c3ccc(F)cc3)n2)cc1 | 2% | · | ? | · | ? | ·
COc1ccccc1C(c1nnnn1C(C)(C)C)N1CCCc2ccccc21 (stereo not drawn) | 326% | -9 | ? | -2% | ? | 10%
CN1c2cc(C(=O)Nc3ccc4c(c3)OCCO4)ccc2C(=O)N2CCCC21 (stereo not drawn) | 13% | · | · | · | · | ·
Cc1cccc(-n2c(SCc3nc4ccccc4o3)nnc2N2CCOCC2)c1 | 27% | · | · | · | · | ·
CCOC(=O)c1c(C)n(-c2ccccc2)c2ccc(OC(=O)c3ccccc3NC(=O)C(C)(C)C)cc12 | ? | · | ? | · | 12µM* | ·
CCCCN(CC)CCCNC(=O)c1sc2nc(C)cc(C)c2c1-n1cccc1 | -21% | · | ? | · | 18µM* | ·
N=c1c(-c2nc3ccccc3[nH]2)cc(C(=O)c2ccco2)nn1-c1ccccc1 | -7% | 0 | 2.6µM* | -2% | 3.3µM* | 0%
O=C(COc1ccccc1O)Nc1cccc(Br)c1 | -18% | · | · | · | · | ·
COc1cc(OC)cc(-c2cc3ncccc3cn2)c1 | 32µM* | 0 | ? | -3% | ? | -21%
CCn1c(SCC(=O)Nc2ccc(NC(=O)c3ccco3)cc2)nnc1-c1cccs1 | 0% | -16 | -26% | ? | -11% | -16%
Cc1sc2nc(CN3CCCCC3)nc(Sc3nnnn3C3CC3)c2c1C | -16% | · | · | · | · | ·
COc1cccc(NC(=O)c2oc3ccc(S(=O)(=O)N4CCCCCC4)cc3c2C)c1 | -16% | · | 18µM* | · | 18µM* | ·
CCCCN1C(C)=NS(=O)(=O)c2cc(C(=O)Nc3ccc(OCC)cc3)ccc21 | -13% | · | · | · | · | ·
Nc1nc(N)c2nc(-c3cccc(O)c3)c(-c3cccc(O)c3)nc2n1 | -15%[57.4 µM] | · | · | · | · | ·
CCCn1nc(NC(=O)c2cccs2)c2cc3cc(OC)ccc3nc21 | 22% | -18 | 13µM* | 0% | 12µM* | -1%
CC(C)N1C(=O)C(CC(=O)NCCc2c[nH]c3ccccc23)=C2CCCCC21 (stereo not drawn) | 13% | · | · | · | · | ·
Fc1ccc(C(c2nnnn2C2CCCC2)N2CCc3ccccc32)cc1 (stereo not drawn) | 0% | -6 | ? | -1% | 23µM* | -5%
COc1ccccc1N1CCN(/N=C/c2cccc(OC)c2O)CC1 | -2% | 0 | -17% | 5% | ? | 7%
CC(C)OC(=O)c1ccc(NC(=O)c2cc3ccccc3oc2=O)cc1 | -6% | · | · | · | · | ·
SMILES | ALOX12 inh | IL1B secr inh | TDP1 cell CPT | HT1080NT lethal | DT40 TDP1 no CPT | HT1080 IDH1KD tx
CCCCn1c(NCc2ccccc2O)nc2ccccc21 | 2% | ? | ? | -6% | ? | -1%
Cc1ccc(C)c(NC(=O)CSc2nccn2-c2cccc(C)c2C)c1 | 5% | · | 18µM* | · | 21µM* | ·
CCNC(=O)N1CCC([C@H]2[C@@H](OC)C(=O)N2C(C)C)CC1 | 3% | · | · | · | · | ·
CCNc1nnc(-c2ccccc2OC)s1 | 352% | 0 | -18% | 2% | 3% | 18%
c1ccc(CN2CCC(Nc3ncnc4sccc34)CC2)cc1 | -13% | 0 | 10% | 3% | 2% | ?
CCn1cc(C(=O)NCc2ccccc2OC)c(=O)c2cc(S(=O)(=O)N3CCCCC3)ccc21 | -26% | · | 18µM* | · | ? | ·
CS(=O)(=O)c1ccc(C(=O)NCCN2C(=O)S/C(=C\c3cccnc3)C2=O)cc1[N+](=O)[O-] | 0% | -98* | 3.7µM* | ? | 4.6µM* | ?
COC(=O)c1sc(N)c(C(=O)OC)c1CSc1nnc(-c2ccccc2Cl)n1C | -5% | 15 | -17% | -6% | ? | -11%
CCCCOC(=O)c1ccc(Nc2ncnc3c2cnn3-c2cccc(C)c2)cc1 | -18% | · | -25% | · | -14% | ·
Cc1sc2ncnc(N3CCC(C(=O)Nc4cc(C(F)(F)F)ccc4OCC(F)(F)F)CC3)c2c1C | -4% | -56* | ? | -9% | 18µM* | -10%
CN(C)c1ccc(-c2ccc3ncnc(N(C)Cc4ccco4)c3c2)cc1 | -6% | · | 4.1µM* | · | 2.6µM* | ·
O=C(Nc1ccc(S(=O)(=O)N2CCOCC2)cc1)c1ccc(Cl)cc1Cl | 0% | -1 | ? | -2% | 21µM* | -6%
CCc1nc(CN2CCCC(C(=O)c3ccc4c5c(cccc35)CC4)C2)c(C)[nH]1 (stereo not drawn) | 7% | -100* | ? | 15µM* | 16µM* | 16µM*
